For 3 molecules, outcome and AC50 results are on record in PubChem BioAssay (EPA / NIEHS).

Each structure is given as a SMILES string. Active and inactive are the calls of the source. The calls were made as follows: active = hit-call score of the fitted dose curve at least 0.9, where 1 is the maximum; inactive = score below 0.9.

Read-out in experiment [1]: Macrophage colony-stimulating factor (MCSF), CSF1 (gene 1435)
In words: BSK_hDFCGF_MCSF: BioMAP Diversity Plus: hDFCGF Assay for Macrophage colony-stimulating factor (MCSF) Biomarker Activity (AID 2283060). To be noted: primary human foreskin fibroblasts; actives raise or lower the signal. The essentials:
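ELISA read-out of M-CSF in human dermal foreskin fibroblast cultures, 24 h after chemical dosing; gain or loss of signal fitted bidirectionally relative to DMSO baseline.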

Experiment [2] can be described thus: BSK_hDFCGF_SRB: Viability Assessment in the BioMAP Diversity Plus: hDFCGF Assay (AID 2283061).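 Also: cells exposed to compound for 24 h before the read.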 The conditions noted are these: primary human foreskin fibroblasts. The essentials:
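Primary human foreskin fibroblasts; 24 h post-dose; fixed 10% TCA, stained 0.1% SRB, A560 read; total protein as overt cytotoxicity measure; curves fit bidirectionally vs DMSO control.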

Read-out in experiment [3]: TIMP metallopeptidase inhibitor 1 (TIMP1), TIMP1 (gene 7076)
In words: BSK_hDFCGF_TIMP1: BioMAP Diversity Plus: hDFCGF Assay for TIMP metallopeptidase inhibitor 1 (TIMP1) Biomarker Activity (AID 2283062). The conditions noted are these: primary human foreskin fibroblasts; actives raise or lower the signal. The essentials:
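ELISA readout of TIMP-1 from human dermal foreskin fibroblast cultures 24 h post-dosing. Curves were fitted in both directions against DMSO baseline, with SRB total-protein staining in parallel cultures as a cytotoxicity check.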

Read-out in experiment [4]: Monokine induced gamma interferon (MIG), CXCL9 (gene 4283)
In words: BSK_hDFCGF_MIG: BioMAP Diversity Plus: hDFCGF Assay for Monokine induced gamma interferon (MIG) Biomarker Activity (AID 2283063). To be noted: primary human foreskin fibroblasts; actives raise or lower the signal. The procedure, abridged: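 Fibroblasts (human foreskin, primary) dosed, 24 h, MIG by ELISA; fit bidirectional vs DMSO.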

Read-out in experiment [5]: Matrix Metallopeptidase 1 (MMP1), MMP1 (gene 4312)
Nature of the experiment: BSK_hDFCGF_MMP1: BioMAP Diversity Plus: hDFCGF Assay for Matrix Metallopeptidase 1 (MMP1) Biomarker Activity (AID 2283064). To be noted: primary human foreskin fibroblasts; actives raise or lower the signal. The procedure, abridged:
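Primary human foreskin fibroblasts exposed to chemicals for 24 h; MMP1 measured by ELISA. Cytotoxicity tracked by SRB staining in parallel cultures; bidirectional fit relative to DMSO.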

Read-out in experiment [6]: Vascular cell adhesion molecule 1 (VCAM1), VCAM1 (gene 7412)
In words: BSK_hDFCGF_VCAM1: BioMAP Diversity Plus: hDFCGF Assay for Vascular cell adhesion molecule 1 (VCAM1) Biomarker Activity (AID 2283065).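 As to AC50: VCAM-1 protein level quantified by ELISA after 24 h chemical exposure.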 To be noted: primary human foreskin fibroblasts; actives raise or lower the signal. The essentials:
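ELISA read-out of VCAM-1 on human skin fibroblasts, 24 h post-dose; gain or loss of signal fitted bidirectionally against DMSO baseline.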

Read-out in experiment [7]: Plasminogen activator inhibitor-1 (PAI1), SERPINE1 (gene 5054)
In words: BSK_hDFCGF_PAI1: BioMAP Diversity Plus: hDFCGF Assay for Plasminogen activator inhibitor-1 (PAI1) Biomarker Activity (AID 2283066). The conditions noted are these: primary human foreskin fibroblasts; actives raise or lower the signal. The procedure, abridged:
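Human foreskin fibroblasts in the hDFCGF system were dosed with compound for 24 h; PAI-1 was quantified by ELISA. Bidirectional curve fitting used DMSO as negative control and baseline.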

Read-out in experiment [8]: Intercellular Adhesion Molecule 1 (ICAM1), ICAM1 (gene 3383)
In words: BSK_KF3CT_ICAM1: BioMAP Diversity Plus: KF3CT Assay for Intercellular Adhesion Molecule 1 (ICAM1) Biomarker Activity (AID 2283067). To be noted: primary human keratinocytes with fibroblasts; actives raise or lower the signal. The procedure, abridged:
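ELISA readout of ICAM-1; KF3CT human skin co-culture (keratinocytes + foreskin fibroblasts), 24 h post-dose; gain/loss fit vs DMSO baseline.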

Read-out in experiment [9]: Interferon-gamma inducible Protein 10 (IP10), CXCL10 (gene 3627)
In words: BSK_KF3CT_IP10: BioMAP Diversity Plus: KF3CT Assay for Interferon-gamma inducible Protein 10 (IP10) Biomarker Activity (AID 2283068). To be noted: primary human keratinocytes with fibroblasts; actives raise or lower the signal. The essentials: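 In a primary skin co-culture of keratinocytes and fibroblasts, IP-10 is quantified by ELISA at 24 h after dosing. SRB staining of parallel wells monitors overt toxicity. Curves are fitted both directions against DMSO.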

A short description of experiment [10]: BSK_KF3CT_SRB: Viability Assessment in the BioMAP Diversity Plus: KF3CT Assay (AID 2283069).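 Also: total protein by sulforhodamine B staining as a cytotoxicity measure; read 24 h after compound addition.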 To be noted: primary human keratinocytes with fibroblasts. The essentials:
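Human keratinocyte and foreskin fibroblast co-culture exposed to chemical for 24 h. Total protein measured in parallel cultures by 0.1% sulforhodamine B staining after 10% TCA fixation, read at 560 nm; bidirectional fit relative to DMSO.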

Read-out in experiment [11]: Interleukin-1 alpha (IL1a), IL1A (gene 3552)
Nature of the experiment: BSK_KF3CT_IL1a: BioMAP Diversity Plus: KF3CT Assay for Interleukin-1 alpha (IL1a) Biomarker Activity (AID 2283070). The conditions noted are these: primary human keratinocytes with fibroblasts; actives raise or lower the signal. The procedure, abridged:
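Primary human keratinocyte plus foreskin fibroblast co-culture, dosed and measured at 24 h in 96-well plates. IL-1a level quantified by ELISA; bidirectional fit relative to DMSO.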

Read-out in experiment [12]: TIMP metallopeptidase inhibitor 2 (TIMP2), TIMP2 (gene 7077)
In words: BSK_KF3CT_TIMP2: BioMAP Diversity Plus: KF3CT Assay for TIMP metallopeptidase inhibitor 2 (TIMP2) Biomarker Activity (AID 2283071). To be noted: primary human keratinocytes with fibroblasts; actives raise or lower the signal. The essentials: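 Human primary keratinocyte/foreskin fibroblast co-culture dosed with chemical and sampled at 24 h. TIMP-2 levels quantified by ELISA; bidirectional fitting against DMSO negative control as baseline.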

Read-out in experiment [13]: Transforming growth factor beta 1 (TGFb1), TGFB1 (gene 7040)
In words: BSK_KF3CT_TGFb1: BioMAP Diversity Plus: KF3CT Assay for Transforming growth factor beta 1 (TGFb1) Biomarker Activity (AID 2283072). The conditions noted are these: primary human keratinocytes with fibroblasts; actives raise or lower the signal. The essentials:
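Human keratinocyte plus foreskin fibroblast primary co-culture, dosed with chemical for 24 h. TGF-b1 quantified by ELISA. Activity fitted bidirectionally against DMSO negative control as baseline.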

Read-out in experiment [14]: C-C motif chemokine 2 (Homo sapiens) (UniProt P13500)
Nature of the experiment: BSK_KF3CT_MCP1: BioMAP Diversity Plus: KF3CT Assay for Monocyte Chemoattractant Protein 1 (MCP1/CCL2) Biomarker Activity (AID 2283073). The conditions noted are these: primary human keratinocytes with fibroblasts; actives raise or lower the signal. The procedure, abridged:
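KF3CT skin co-culture (keratinocytes/foreskin fibroblasts), 24 h post-dose; MCP-1 by ELISA; gain/loss of signal fit bidirectionally vs DMSO baseline.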

Read-out in experiment [15]: Matrix Metallopeptidase 9 (MMP9), MMP9 (gene 4318)
In words: BSK_KF3CT_MMP9: BioMAP Diversity Plus: KF3CT Assay for Matrix Metallopeptidase 9 (MMP9) Biomarker Activity (AID 2283074).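 As to AC50: MMP9 protein level quantified by ELISA in the co-culture.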 To be noted: primary human keratinocytes with fibroblasts; actives raise or lower the signal. The essentials: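 Human keratinocyte and foreskin fibroblast co-culture exposed to chemicals for 24 h; MMP9 biomarker measured by ELISA, bidirectional fitting relative to DMSO; cytotoxicity tracked by SRB total protein staining in parallel cultures.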

Read-out in experiment [16]: urokinase plasminogen activator (uPA), PLAU (gene 5328)
In words: BSK_KF3CT_uPA: BioMAP Diversity Plus: KF3CT Assay for urokinase plasminogen activator (uPA) Biomarker Activity (AID 2283075). The conditions noted are these: primary human keratinocytes with fibroblasts; actives raise or lower the signal. The procedure, abridged:
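Primary human keratinocyte/foreskin fibroblast co-culture exposed to chemical; uPA measured by ELISA at 24 h. Bidirectional fit versus DMSO, with parallel SRB total-protein staining for cytotoxicity.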

Read-out in experiment [17]: CD40, CD40 (gene 958)
In words: BSK_LPS_CD40: BioMAP Diversity Plus: LPS Assay for CD40 Biomarker Activity (AID 2283076). To be noted: primary human HUVEC with PBMC; actives raise or lower the signal. The procedure, abridged: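 ELISA readout of CD40 in HUVEC/PBMC co-culture (BSK_LPS system), 24 h post-dosing; bidirectional curve fit, DMSO baseline; parallel SRB total-protein staining for cytotoxicity.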

Read-out in experiment [18]: E-selectin (Homo sapiens) (UniProt P16581)
In words: BSK_LPS_Eselectin: BioMAP Diversity Plus: LPS Assay for Eselectin Biomarker Activity (AID 2283077). To be noted: primary human HUVEC with PBMC; actives raise or lower the signal. The procedure, abridged:
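ELISA readout of E-selectin, 24 h post-dose, HUVEC + PBMC co-culture (LPS system). Gain or loss of signal vs DMSO baseline, bidirectional fit.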

Read-out in experiment [19]: Interleukin-8 (IL8), CXCL8 (gene 3576)
Nature of the experiment: BSK_LPS_IL8: BioMAP Diversity Plus: LPS Assay for Interleukin-8 (IL8) Biomarker Activity (AID 2283078). To be noted: primary human HUVEC with PBMC; actives raise or lower the signal. The procedure, abridged:
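HUVEC + PBMC co-culture, LPS-activated; test chemicals dosed, IL-8 read by ELISA at 24 h. Bidirectional curve fit vs DMSO baseline (gain or loss of signal).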

Experiment [20] is described as follows: BSK_LPS_SRB: Viability Assessment in the BioMAP Diversity Plus: LPS Assay (AID 2283079).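 Also: total protein by sulforhodamine B absorbance as a cytotoxicity measure; measured one day after compound addition; fitted in both directions against DMSO so loss or gain of signal counts.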 To be noted: primary human HUVEC with PBMC. The essentials:
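HUVEC + PBMC co-culture, LPS-stimulated; compound 24 h. 10% TCA fix, 0.1% SRB stain, A560. Bidirectional fit vs DMSO.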

Chain of E-selectin (Homo sapiens) (P16581 whole entry, looked up): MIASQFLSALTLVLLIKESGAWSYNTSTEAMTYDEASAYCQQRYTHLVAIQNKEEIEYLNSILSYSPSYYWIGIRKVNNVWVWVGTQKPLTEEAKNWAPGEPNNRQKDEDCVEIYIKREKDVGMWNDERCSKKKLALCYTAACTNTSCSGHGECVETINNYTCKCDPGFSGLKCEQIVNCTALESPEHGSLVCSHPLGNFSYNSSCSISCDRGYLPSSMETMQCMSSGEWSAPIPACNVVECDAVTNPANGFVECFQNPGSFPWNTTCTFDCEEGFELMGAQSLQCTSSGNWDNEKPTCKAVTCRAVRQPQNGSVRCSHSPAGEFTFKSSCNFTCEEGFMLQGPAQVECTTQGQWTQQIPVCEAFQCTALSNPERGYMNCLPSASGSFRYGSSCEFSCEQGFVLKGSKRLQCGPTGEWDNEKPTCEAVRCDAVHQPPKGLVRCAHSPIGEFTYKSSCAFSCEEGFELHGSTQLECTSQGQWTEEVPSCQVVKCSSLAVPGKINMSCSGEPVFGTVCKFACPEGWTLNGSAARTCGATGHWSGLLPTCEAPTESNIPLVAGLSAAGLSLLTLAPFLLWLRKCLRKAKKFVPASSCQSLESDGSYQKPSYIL

As for `OCC1CO1` (centres undefined), the outcome in [1], in experiment [2], in [3], in experiment [4], in experiment [5] and in experiment [6] was inactive. Besides, the result in experiment [7], in experiment [8], in experiment [9], in experiment [10], in experiment [11] and in experiment [12] was inactive. Further, the result in experiment [13], in experiment [14], in experiment [15], in experiment [16], in [17] and in [18] was inactive. Also, the result in experiment [19] and in [20] was inactive.
As for `CC(C)Nc1ccc(Nc2ccccc2)cc1`, the AC50 (as a rule, the midpoint of the concentration-response curve, whichever way the signal moves) is 6.38 µM (active) in [1]; 6.01 µM (active) in [2]; 6.56 µM (active) in [3]; 6.46 µM (active) in experiment [4]; 11.4 µM (active) in experiment [5]; 2.21 µM (active) in experiment [6]. Further, the AC50 is 7.9 µM (active) in experiment [7]; 20 µM (active) in [8]; 32.7 µM (active) in experiment [9]; 24.4 µM (active) in experiment [11]; 28.9 µM (active) in experiment [12]; 17.3 µM (active) in [13]. For the same molecule, the AC50 in experiment [14] is 33.3 µM (active); in [15], 20 µM (active); in [16], 31.6 µM (active); in [17], 14 µM (active); in [18], 12.9 µM (active); in [19] it was 20 µM (active). In experiment [20], the AC50 is 15.8 µM (active).
In the case of `CCCCC(CC)COC(=O)c1c(Br)c(Br)c(Br)c(Br)c1C(=O)OCC(CC)CCCC` (centres undefined), the outcome in experiment [1], in [2], in experiment [3], in experiment [4], in [5] and in [6] was inactive. Besides, the outcome in [7], in experiment [8], in [9], in [10], in experiment [11] and in [12] was inactive. The result in experiment [13], in experiment [14], in experiment [15], in experiment [16], in experiment [17] and in experiment [18] was inactive. The outcome in experiment [19] and in [20] was inactive.
